Our source for the inhibition values is ChEMBL document CHEMBL1961873, “Compounds: GSK PKIS; Assays: Nanosyn kinase panel” (2012).

Assay [1] concerns the target T1, Serine/threonine-protein kinase Nek9 (Homo sapiens) (UniProt Q8TD19).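 Also: each value is a mean percent inhibition of NEK9.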
T1 sequence (whole entry): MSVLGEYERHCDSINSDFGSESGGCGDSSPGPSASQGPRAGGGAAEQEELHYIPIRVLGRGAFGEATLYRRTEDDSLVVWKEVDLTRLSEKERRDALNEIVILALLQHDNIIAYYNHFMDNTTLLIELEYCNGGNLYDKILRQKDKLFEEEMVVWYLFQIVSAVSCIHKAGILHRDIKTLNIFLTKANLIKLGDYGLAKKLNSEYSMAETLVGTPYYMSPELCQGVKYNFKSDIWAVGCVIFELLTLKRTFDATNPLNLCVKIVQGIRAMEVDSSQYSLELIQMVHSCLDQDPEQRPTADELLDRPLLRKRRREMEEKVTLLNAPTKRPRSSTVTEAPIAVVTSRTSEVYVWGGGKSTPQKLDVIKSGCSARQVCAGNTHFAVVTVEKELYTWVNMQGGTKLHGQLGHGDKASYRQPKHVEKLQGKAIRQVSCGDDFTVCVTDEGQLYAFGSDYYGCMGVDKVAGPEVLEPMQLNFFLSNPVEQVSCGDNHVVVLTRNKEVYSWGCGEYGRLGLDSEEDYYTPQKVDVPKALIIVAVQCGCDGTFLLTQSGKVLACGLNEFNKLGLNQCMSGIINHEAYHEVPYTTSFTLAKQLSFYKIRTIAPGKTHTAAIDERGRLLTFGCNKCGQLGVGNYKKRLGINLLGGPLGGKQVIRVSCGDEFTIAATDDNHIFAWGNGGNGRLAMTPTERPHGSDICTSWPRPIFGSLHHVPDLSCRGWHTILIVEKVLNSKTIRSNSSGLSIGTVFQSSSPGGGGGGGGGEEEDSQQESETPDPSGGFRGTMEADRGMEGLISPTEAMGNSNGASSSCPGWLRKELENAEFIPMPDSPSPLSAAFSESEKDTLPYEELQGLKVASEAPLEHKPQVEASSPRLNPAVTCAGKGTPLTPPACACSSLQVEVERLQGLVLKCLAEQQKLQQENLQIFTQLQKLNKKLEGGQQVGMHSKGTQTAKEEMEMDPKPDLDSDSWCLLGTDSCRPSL
The settings on record: at 1 µM.

Assay [2] deals with Serine/threonine-protein kinase PLK1 (Homo sapiens) (UniProt P53350). To be noted: at 0.1 µM.
Assay [3] shares this target. The settings on record: at 1 µM.
Assay [4] has as its target T2, Dual specificity protein kinase TTK (Homo sapiens) (UniProt P33981).
T2 sequence (whole entry): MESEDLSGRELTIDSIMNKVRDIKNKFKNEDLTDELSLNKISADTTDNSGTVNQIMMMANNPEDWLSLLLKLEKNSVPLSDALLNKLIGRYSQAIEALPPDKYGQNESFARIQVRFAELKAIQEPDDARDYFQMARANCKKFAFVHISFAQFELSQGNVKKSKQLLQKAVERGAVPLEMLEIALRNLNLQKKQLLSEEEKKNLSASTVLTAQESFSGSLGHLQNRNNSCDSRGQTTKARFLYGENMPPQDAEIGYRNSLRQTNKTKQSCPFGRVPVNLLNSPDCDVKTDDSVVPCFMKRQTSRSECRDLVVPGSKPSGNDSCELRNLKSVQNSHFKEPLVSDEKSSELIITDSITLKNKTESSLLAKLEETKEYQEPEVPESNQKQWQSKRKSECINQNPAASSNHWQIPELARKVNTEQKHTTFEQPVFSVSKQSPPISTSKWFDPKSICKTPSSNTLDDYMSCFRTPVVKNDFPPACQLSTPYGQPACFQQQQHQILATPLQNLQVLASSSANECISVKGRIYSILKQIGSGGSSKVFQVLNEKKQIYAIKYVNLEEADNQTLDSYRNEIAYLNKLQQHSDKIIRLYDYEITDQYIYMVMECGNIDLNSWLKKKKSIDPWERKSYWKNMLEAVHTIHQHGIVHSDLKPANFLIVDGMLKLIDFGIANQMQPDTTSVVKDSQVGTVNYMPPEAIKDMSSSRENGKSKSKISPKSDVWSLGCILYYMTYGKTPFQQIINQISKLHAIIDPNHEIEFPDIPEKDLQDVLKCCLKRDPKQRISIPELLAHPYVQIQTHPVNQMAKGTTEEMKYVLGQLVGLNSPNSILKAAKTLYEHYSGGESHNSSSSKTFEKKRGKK
The settings on record: at 0.1 µM.

Assay [5] has as its system T3, Receptor-type tyrosine-protein kinase FLT3 (Homo sapiens), P36888 [D835Y].
T3 sequence (whole entry): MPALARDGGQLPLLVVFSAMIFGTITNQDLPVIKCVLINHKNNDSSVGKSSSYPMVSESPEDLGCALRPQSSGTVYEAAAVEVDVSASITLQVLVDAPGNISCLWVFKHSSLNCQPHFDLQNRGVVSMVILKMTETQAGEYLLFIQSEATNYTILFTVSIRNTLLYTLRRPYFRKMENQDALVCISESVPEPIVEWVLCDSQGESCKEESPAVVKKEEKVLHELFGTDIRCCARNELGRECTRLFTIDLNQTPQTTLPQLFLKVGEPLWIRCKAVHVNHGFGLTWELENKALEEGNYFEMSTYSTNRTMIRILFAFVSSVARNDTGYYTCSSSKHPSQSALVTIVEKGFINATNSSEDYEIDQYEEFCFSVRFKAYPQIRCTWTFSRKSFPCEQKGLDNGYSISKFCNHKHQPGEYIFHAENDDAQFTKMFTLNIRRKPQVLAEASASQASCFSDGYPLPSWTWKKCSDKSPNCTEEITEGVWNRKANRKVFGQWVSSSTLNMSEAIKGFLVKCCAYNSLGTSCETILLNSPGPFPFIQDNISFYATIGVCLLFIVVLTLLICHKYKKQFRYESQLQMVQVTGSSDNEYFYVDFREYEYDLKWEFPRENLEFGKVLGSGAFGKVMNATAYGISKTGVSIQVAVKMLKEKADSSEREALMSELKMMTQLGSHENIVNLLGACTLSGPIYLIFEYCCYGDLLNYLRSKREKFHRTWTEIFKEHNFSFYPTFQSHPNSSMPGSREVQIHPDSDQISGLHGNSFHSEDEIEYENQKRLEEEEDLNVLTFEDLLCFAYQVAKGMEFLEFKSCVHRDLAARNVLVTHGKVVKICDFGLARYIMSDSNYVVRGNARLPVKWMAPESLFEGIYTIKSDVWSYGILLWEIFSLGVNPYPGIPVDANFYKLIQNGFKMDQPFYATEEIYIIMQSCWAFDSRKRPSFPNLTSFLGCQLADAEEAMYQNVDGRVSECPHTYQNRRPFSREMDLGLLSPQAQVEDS
To be noted: at 1 µM.

Assay [6] concerns the target Vascular endothelial growth factor receptor 3 (Homo sapiens) (UniProt P35916). To be noted: at 0.1 µM.
For assay [7] the target is unchanged. The settings on record: at 1 µM.
Assay [8] has as its target Macrophage colony-stimulating factor 1 receptor (Homo sapiens) (UniProt P07333). To be noted: at 0.1 µM.
Assay [9] has the same target. To be noted: at 1 µM.
The target of assay [10] is Tyrosine-protein kinase Fyn (Homo sapiens) (UniProt P06241). The settings on record: at 0.1 µM.
Sequence of Tyrosine-protein kinase Fyn (Homo sapiens) (P06241 2-537 limits assumed): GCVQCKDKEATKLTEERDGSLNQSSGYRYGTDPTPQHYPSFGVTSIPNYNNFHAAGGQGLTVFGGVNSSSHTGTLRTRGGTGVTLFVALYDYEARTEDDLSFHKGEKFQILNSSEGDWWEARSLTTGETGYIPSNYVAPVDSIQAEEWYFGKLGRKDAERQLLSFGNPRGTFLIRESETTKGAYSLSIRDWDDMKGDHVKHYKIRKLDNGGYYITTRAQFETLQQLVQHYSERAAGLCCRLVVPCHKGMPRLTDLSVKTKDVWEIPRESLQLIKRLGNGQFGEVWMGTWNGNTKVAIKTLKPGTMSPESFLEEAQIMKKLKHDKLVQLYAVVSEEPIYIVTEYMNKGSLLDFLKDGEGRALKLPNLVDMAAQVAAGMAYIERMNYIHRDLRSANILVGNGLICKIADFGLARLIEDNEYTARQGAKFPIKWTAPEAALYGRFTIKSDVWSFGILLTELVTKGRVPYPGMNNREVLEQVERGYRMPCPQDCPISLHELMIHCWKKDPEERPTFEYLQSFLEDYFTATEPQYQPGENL

Sequence of Vascular endothelial growth factor receptor 3 (Homo sapiens) (P35916 whole entry): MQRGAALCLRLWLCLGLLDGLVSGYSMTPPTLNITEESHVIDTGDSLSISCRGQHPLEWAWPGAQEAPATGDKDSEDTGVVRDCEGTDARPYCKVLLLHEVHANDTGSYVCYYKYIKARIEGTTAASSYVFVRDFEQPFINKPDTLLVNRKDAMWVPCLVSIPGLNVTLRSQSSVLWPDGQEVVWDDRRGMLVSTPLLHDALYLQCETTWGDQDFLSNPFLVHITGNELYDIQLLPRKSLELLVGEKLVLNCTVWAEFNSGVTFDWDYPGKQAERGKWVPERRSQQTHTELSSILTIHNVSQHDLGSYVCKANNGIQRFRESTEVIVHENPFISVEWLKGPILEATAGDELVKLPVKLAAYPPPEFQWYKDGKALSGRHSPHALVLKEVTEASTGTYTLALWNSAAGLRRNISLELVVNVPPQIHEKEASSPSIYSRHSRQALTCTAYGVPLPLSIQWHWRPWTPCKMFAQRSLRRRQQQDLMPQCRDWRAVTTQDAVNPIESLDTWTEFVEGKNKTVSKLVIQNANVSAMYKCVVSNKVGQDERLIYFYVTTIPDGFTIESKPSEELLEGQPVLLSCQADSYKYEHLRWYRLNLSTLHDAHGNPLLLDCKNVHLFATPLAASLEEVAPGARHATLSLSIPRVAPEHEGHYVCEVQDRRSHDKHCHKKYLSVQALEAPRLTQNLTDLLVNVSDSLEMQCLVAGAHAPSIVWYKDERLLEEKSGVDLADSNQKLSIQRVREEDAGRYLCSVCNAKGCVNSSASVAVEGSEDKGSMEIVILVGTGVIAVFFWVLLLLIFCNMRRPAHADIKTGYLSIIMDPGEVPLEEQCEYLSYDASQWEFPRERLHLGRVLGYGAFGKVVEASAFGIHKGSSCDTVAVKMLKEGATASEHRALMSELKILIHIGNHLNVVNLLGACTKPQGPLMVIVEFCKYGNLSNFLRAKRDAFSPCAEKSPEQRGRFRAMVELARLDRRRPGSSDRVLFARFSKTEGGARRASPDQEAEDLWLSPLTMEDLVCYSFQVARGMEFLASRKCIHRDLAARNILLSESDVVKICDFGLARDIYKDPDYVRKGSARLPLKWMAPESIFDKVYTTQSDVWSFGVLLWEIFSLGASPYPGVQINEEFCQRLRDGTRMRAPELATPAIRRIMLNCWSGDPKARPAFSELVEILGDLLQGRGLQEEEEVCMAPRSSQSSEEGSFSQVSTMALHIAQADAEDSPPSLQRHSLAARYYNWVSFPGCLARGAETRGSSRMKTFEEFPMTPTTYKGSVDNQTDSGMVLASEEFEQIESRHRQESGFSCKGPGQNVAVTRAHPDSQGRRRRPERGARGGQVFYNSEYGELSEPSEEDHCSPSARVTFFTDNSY
Sequence of Macrophage colony-stimulating factor 1 receptor (Homo sapiens) (P07333 whole entry): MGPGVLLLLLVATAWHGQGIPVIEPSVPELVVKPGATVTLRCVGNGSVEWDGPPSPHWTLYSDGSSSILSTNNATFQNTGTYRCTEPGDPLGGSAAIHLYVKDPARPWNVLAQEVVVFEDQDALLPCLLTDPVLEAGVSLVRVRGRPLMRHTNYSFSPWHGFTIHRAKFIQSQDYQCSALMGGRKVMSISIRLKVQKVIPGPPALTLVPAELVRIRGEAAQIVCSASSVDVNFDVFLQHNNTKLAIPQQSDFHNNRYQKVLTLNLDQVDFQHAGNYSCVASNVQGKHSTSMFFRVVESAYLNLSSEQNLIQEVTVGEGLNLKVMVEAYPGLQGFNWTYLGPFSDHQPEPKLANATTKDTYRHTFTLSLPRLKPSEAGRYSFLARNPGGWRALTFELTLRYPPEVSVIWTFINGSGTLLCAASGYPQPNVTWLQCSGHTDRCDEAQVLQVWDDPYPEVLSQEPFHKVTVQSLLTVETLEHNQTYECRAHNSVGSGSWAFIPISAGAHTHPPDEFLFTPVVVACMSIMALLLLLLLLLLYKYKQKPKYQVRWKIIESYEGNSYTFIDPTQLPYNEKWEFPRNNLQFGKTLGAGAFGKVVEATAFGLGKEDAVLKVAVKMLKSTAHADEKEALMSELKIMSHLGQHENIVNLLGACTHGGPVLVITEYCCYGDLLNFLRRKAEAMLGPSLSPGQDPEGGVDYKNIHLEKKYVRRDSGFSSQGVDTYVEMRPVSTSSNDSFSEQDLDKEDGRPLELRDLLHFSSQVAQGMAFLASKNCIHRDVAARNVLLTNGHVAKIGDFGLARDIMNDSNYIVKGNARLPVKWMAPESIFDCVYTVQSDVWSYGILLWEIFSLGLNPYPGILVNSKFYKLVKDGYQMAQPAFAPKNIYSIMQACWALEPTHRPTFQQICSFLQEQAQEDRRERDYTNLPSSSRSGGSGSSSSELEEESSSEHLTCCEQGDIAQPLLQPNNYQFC
Sequence of Serine/threonine-protein kinase PLK1 (Homo sapiens) (P53350 whole entry): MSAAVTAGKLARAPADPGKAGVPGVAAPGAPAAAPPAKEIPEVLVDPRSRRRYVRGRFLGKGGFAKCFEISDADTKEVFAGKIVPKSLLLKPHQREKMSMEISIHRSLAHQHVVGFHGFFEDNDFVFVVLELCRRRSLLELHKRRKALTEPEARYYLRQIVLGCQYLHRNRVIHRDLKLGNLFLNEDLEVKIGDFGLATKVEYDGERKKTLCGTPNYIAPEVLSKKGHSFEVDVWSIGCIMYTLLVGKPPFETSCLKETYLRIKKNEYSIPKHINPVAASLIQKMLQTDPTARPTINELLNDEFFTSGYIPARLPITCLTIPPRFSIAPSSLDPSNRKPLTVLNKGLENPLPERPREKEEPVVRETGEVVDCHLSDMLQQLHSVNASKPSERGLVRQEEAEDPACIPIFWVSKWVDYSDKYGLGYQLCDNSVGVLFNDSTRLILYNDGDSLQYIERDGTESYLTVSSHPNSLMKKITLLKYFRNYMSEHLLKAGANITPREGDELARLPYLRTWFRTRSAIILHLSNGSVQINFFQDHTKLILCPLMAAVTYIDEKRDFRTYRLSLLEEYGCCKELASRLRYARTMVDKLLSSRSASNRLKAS

Usually inhibition stands for the change of the read-out against control, counted positive when it falls. As to `Nc1nc(-c2cccc(Cl)c2)c(-c2ccc3ncccc3n2)s1`, the inhibition in assay [1] was found to be 12.5%; in assay [2], 3.47%; in assay [3] it was 4.49%; in assay [4] it was 14%; in assay [5], 0.82%; in assay [6], 0.27%. Further, the inhibition in assay [7] is 9.77%; in assay [8], 1.82%; in [9], 2.3%; in [10], 4.49%.

Consider `CNC(=O)c1cccc(C#Cc2cncnc2Nc2ccc(OCc3cccc(F)c3)c(Cl)c2)c1`, for which the inhibition is 4.28% in assay [1]; -0.42% in assay [2]; 0.52% in [3]; 3.66% in assay [4]; 0.94% in [5]; -2.07% in assay [6]. The inhibition worked out at 3.4% in [7], 1.48% in assay [8], 7.16% in assay [9] and 1.46% in [10].

For `NS(=O)(=O)c1ccc(Nc2ncc(-c3ccccc3)o2)cc1`, the inhibition amounted to 5.13% in assay [1]; 1.46% in assay [2]; 3.33% in [3]; 6.13% in [4]; 21.6% in [5]; 3.67% in assay [6]. Further, the inhibition was 9.2% in [7], 6.69% in assay [8], 32.5% in [9] and 1.12% in assay [10].

As to `COc1ccc(-c2oc3ncnc(N)c3c2-c2ccc(NC(=O)Nc3cc(C(F)(F)F)ccc3F)cc2)cc1`, the inhibition in [1] worked out at 39.3%; in assay [2], 5.59%; in [3], 4.48%; in assay [4], 8.85%; in assay [5] it was 47.1%; in assay [6], 47.4%. Besides, the inhibition was 98.4% in assay [7], 21.9% in [8], 90.2% in [9] and 8% in assay [10].

For the compound `CCN1CCC(CC(=O)Nc2n[nH]c3nnc(-c4cccc(F)c4F)cc23)CC1`, the inhibition is -3.93% in assay [1]; 2.14% in assay [2]; -0.76% in assay [3]; 4.15% in [4]; -2.23% in assay [5]; 1.01% in [6]. For the same compound, the inhibition in assay [7] is 1.82%; in assay [8] it was -1.12%; in [9] it was 5.72%; in assay [10], -0.21%.

As to `CN(C)CCOc1ccc(-c2nc(-c3ccncc3)c(-c3ccc4c(c3)CC/C4=N\O)[nH]2)cc1`, the inhibition in [1] turned out to be 4.4%; in assay [2] it was 2.08%; in assay [3], 2.04%; in assay [4] it was 6.91%; in assay [5] it was 7.87%; in [6] it was 1.85%. Also, the inhibition in assay [7] was 3.47%; in assay [8] it was -1.89%; in assay [9] it was 4.02%; in assay [10], 0.02%.

Turning to `COc1cc(Nc2nccc(Nc3ccc4c(C)n[nH]c4c3)n2)cc(OC)c1OC`, the inhibition in assay [1] was determined as 5.56%; in [2], 2.28%; in assay [3], 4.34%; in assay [4], 2.57%; in assay [5], 87.2%; in assay [6], 78.8%. Besides, the inhibition amounted to 106% in assay [7], 79.3% in assay [8], 94.1% in [9] and 44.9% in [10].

As to `Nc1nc(-c2ccc(F)cc2)c(-c2ccc3ncccc3n2)s1`, the inhibition in assay [1] came to 11.1%; in assay [2], 3.57%; in assay [3] it was 6.9%; in [4], 9.86%; in assay [5], 6.56%; in [6] it was 4.58%. Further, the inhibition was 11.6% in [7], 3.44% in [8], 7.59% in assay [9] and 2.8% in [10].

Take `COc1ccc(-c2cc(-c3c[nH]nc3-c3ccccn3)ccn2)cc1`: the inhibition was found to be 9.65% in [1]; 3.67% in [2]; 4.38% in [3]; 13.4% in assay [4]; 1.61% in assay [5]; 5.28% in [6]. Also, the inhibition in [7] is 4.26%; in [8], 6.09%; in assay [9] it was 5.24%; in assay [10], 3.23%.
